Consider three molecules from PubChem BioAssay (EPA / NIEHS).

The structures appear in SMILES notation. “And” between values parts separate entries of the source, which are not always exact repeats. Equal entries are not always repeated. Where a structure was tested more than once in an assay, its records may differ in their call. The source made the active and inactive calls. The calls were made as follows: active = hit-call score of the fitted dose curve at least 0.9, where 1 is the maximum; inactive = score below 0.9.

Experiment [1] concerns the target Bile acid receptor (Homo sapiens) (UniProt Q96RI1). As to the kind of experiment: ATG_IR1_CIS: Attagene CIS-FACTORIAL HepG2 Assay for human Nuclear Receptor Subfamily 1 Group H Member 4 (NR1H4), IR1 submotif (AID 2282946). Particulars: IR1 reporter transcription, actives raise or lower the signal. The method in brief:
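HepG2 cells transiently transfected with multiplexed cis-element reporter units read endogenous transcription factor activity. After 24 h compound exposure, reporter mRNA was quantified by RT-PCR, fluorescent labelling, HpaI digestion and capillary electrophoresis; bidirectional fitting versus DMSO baseline.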

Experiment [2] can be described thus: ATG_ISRE_CIS: Attagene CIS-FACTORIAL HepG2 Assay for human Interferon Regulatory Factor 1 (IRF1) binding to an Interferon-Stimulated Response Element (ISRE) (AID 2282948). Particulars: HepG2 ISRE cis-reporter (Attagene), mRNA transcription readout; actives raise or lower the signal. In a few lines:
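Endogenous transcription factor activity read as reporter transcript abundance via RT-PCR and capillary electrophoresis. HepG2 cells transiently transfected, 24 h chemical exposure. Gain or loss fitted against DMSO baseline.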

A short description of experiment [3]: ATG_M_32_CIS: Attagene CIS-FACTORIAL HepG2 Assay for M32 Transcription Factor (Internal Marker) (AID 2282949).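 Also: background control marker of the multiplexed CIS panel rather than a real target.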 The note with it: HepG2 Attagene cis-factorial M32 reporter, mRNA; actives raise or lower the signal. The method in brief: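 HepG2 transfectants (cis-regulated reporter transcription units) dosed 24 h. Reporter mRNA by RT-PCR plus CE, analysed as gain or loss relative to DMSO.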

Experiment [4] is described as follows: ATG_M_06_CIS: Attagene CIS-FACTORIAL HepG2 Assay for M06 Transcription Factor (Internal Marker) (AID 2282950). Particulars: HepG2 Attagene CIS-FACTORIAL M06 internal marker reporter; actives raise or lower the signal. In a few lines: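 Measured 24 h post-dosing in transiently transfected HepG2 cells, this internal-marker endpoint reports reporter mRNA via RT-PCR with fluorescent primer extension and capillary electrophoresis. DMSO served as negative control and baseline for bidirectional fitting.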

Experiment [5] concerns the target Hypoxia-inducible factor 1-alpha (Homo sapiens) (UniProt Q16665). Briefly: ATG_HIF1a_CIS: Attagene CIS-FACTORIAL HepG2 Assay for human Hypoxia Inducible Factor 1 (HIF1A) (AID 2282951). The note with it: HepG2 Attagene cis-factorial HIF1a reporter transcription; actives raise or lower the signal. The method in brief:
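Dosed 24 h, transfected HepG2 cells yielded total RNA whose reporter transcripts were RT-PCR-amplified and sized by capillary electrophoresis using fluorescent labelling; DMSO defined baseline, with gain and loss of signal both fitted.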

Experiment [6] addresses Hepatocyte nuclear factor 6 (Homo sapiens) (UniProt Q9UBC0). Briefly: ATG_HNF6_CIS: Attagene CIS-FACTORIAL HepG2 Assay for human Hepatocyte Nuclear Factor 6 (HNF6) (AID 2282952). Particulars: HepG2 Attagene cis-factorial HNF6 reporter transcription; actives raise or lower the signal. In a few lines:
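First, HepG2 cells were transfected with the multiplexed cis reporter library and dosed with chemical for 24 h. Next, RNA was reverse-transcribed, PCR-amplified and fluorescently labelled. Finally, HpaI-digested fragments were read by capillary electrophoresis.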

Experiment [7] addresses Heat shock factor protein 1 (Homo sapiens) (UniProt Q00613). As to the kind of experiment: ATG_HSE_CIS: Attagene CIS-FACTORIAL HepG2 Assay for human Heat Shock Transcription Factor 1 (HSE) (AID 2282953). The note with it: HepG2 HSE cis-reporter, Attagene RNA transcription; actives raise or lower the signal. In a few lines:
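Reporter mRNA induction in HepG2 is measured 24 h after dosing, using transiently transfected multiplexed cis-regulated reporter units. Signal comes from capillary electrophoresis of labelled RT-PCR products, with DMSO as negative control.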

The nature of experiment [8]: ATG_MRE_CIS: Attagene CIS-FACTORIAL HepG2 Assay for human Metal Responsive Element (MRE) (AID 2282954). Particulars: HepG2 MRE cis-reporter transcription, Attagene multiplex; actives raise or lower the signal. In a few lines: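 Endogenous MRE-dependent transcription read as reporter mRNA in transiently transfected human HepG2 cells at 24 h. RNA reverse-transcribed, PCR-amplified, labelled and resolved by capillary electrophoresis; gain or loss relative to DMSO.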

Experiment [9] can be described thus: ATG_PBREM_CIS: Attagene CIS-FACTORIAL HepG2 Assay for human Phenobarbital-responsive Enhancer Module (PBREM) (AID 2282955). The note with it: HepG2 PBREM cis-reporter, Attagene multiplexed transcription; actives raise or lower the signal. In a few lines: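 Transfected liver-derived HepG2 cells exposed 24 h; PBREM reporter transcript quantified via RT-PCR and capillary electrophoresis, with activity in either direction referenced to DMSO.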

Experiment [10] can be described thus: ATG_PXRE_CIS: Attagene CIS-FACTORIAL HepG2 Assay for human Pregnane X Receptor Element (PXRE) (AID 2282957). Particulars: HepG2 Attagene CIS-FACTORIAL PXRE reporter, mRNA; actives raise or lower the signal. In a few lines: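 After a 24 h chemical incubation, total RNA from transfected HepG2 cells was reverse-transcribed and reporter cDNA amplified, FAM-labeled, HpaI-digested and sized by capillary electrophoresis. DMSO served as baseline for bidirectional curve fitting.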

Experiment [11] in a line: ATG_RORE_CIS: Attagene CIS-FACTORIAL HepG2 Assay for human RAR-related Orphan Receptor Element (RORE) (AID 2282959). Particulars: HepG2 Attagene cis-factorial RORE reporter, mRNA; actives raise or lower the signal. In a few lines:
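Transiently transfected HepG2 reporter cells were treated 24 h. Reporter transcripts were detected by RT-PCR and capillary electrophoresis, with bidirectional fitting against DMSO.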

The nature of experiment [12]: ATG_Sox_CIS: Attagene CIS-FACTORIAL HepG2 Assay for human SRY-box transcription factor (SOX) (AID 2282960). Particulars: HepG2 Attagene cis-factorial SOX reporter, mRNA; actives raise or lower the signal. In a few lines: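 Gain- or loss-of-signal endpoint, fitted bidirectionally with DMSO as negative control. Based on reporter mRNA from transfected HepG2 cells harvested 24 h post-treatment and quantified via RT-PCR and capillary electrophoresis.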

For experiment [13], the target named is Transcription factor Sp1 (Homo sapiens) (UniProt P08047). Briefly: ATG_Sp1_CIS: Attagene CIS-FACTORIAL HepG2 Assay for human Specificity Protein 1 (Sp1) (AID 2282961). The note with it: HepG2 Sp1 cis-reporter transcription, actives raise or lower the signal. The method in brief:
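Endpoint reflects endogenous Sp1 transcriptional activity, not an exogenous fusion protein: HepG2 cells with transfected cis-regulated reporters, 24 h dosing, RT-PCR/capillary electrophoresis mRNA read-out, DMSO-normalised bidirectional fit.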

Experiment [14] in a line: ATG_SREBP_CIS: Attagene CIS-FACTORIAL HepG2 Assay for human Sterol Regulatory Element Binding (SREBP) (AID 2282962). Particulars: HepG2 Attagene cis-factorial SREBP reporter, mRNA; actives raise or lower the signal. In a few lines: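 Endogenous SREBP activity read as cis-element-driven reporter transcript in transiently transfected HepG2, 24 h post-dosing; quantified via RT-PCR plus capillary electrophoresis of fluorescent fragments. Gain or loss of signal fitted relative to DMSO baseline.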

Experiment [15] concerns the target Signal transducer and activator of transcription 3 (Homo sapiens) (UniProt P40763). Briefly: ATG_STAT3_CIS: Attagene CIS-FACTORIAL HepG2 Assay for human Signal Transducer and Activator of Transcription 3 (STAT3) (AID 2282963). The note with it: HepG2, Attagene cis-factorial STAT3 reporter transcription; actives raise or lower the signal. The method in brief: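 Readout is reporter transcript quantified by RT-PCR and capillary electrophoresis, with 6-FAM primer extension and HpaI digestion. Total RNA is taken 24 h after dosing transiently transfected HepG2 carrying cis-regulated reporter units. Bidirectional fit against DMSO.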

Experiment [16] is described as follows: ATG_TA_CIS: Attagene CIS-FACTORIAL HepG2 Assay for human TA Basal Promoter (AID 2282964). Particulars: HepG2 Attagene CIS-factorial TA basal promoter reporter; actives raise or lower the signal. The method in brief:
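Cis-factorial format in HepG2: reporters report endogenous factors, not chimeric Gal4 fusions. After 24 h treatment, reporter transcripts were measured by RT-PCR-capillary electrophoresis fluorescence, analysed bidirectionally versus DMSO.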

A short description of experiment [17]: ATG_TCF_b_cat_CIS: Attagene CIS-FACTORIAL HepG2 Assay for human T-Cell-Factor with beta-catenin (TCF/b-cat) (AID 2282965). The note with it: HepG2 TCF/beta-catenin cis-reporter transcription, actives raise or lower the signal. The method in brief:
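Endogenous TCF/LEF activity read as reporter transcript level via RT-PCR and capillary electrophoresis fluorescence in transfected HepG2, 24 h exposure; gain or loss of signal fitted against DMSO controls.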

Experiment [18] is described as follows: ATG_GRE_CIS: Attagene CIS-FACTORIAL HepG2 Assay for human Glucocorticoid Response Elements (GRE) (AID 2282947). Particulars: HepG2 GRE cis-reporter, Attagene multiplex mRNA; actives raise or lower the signal. In a few lines: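 Reporter transcripts read by RT-PCR with capillary electrophoresis fluorescence after a 24 h chemical exposure of HepG2 cells transiently transfected with multiple cis-element reporter units. Gain or loss fitted against DMSO.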

Experiment [19] concerns the target Paired box protein Pax-6 (Homo sapiens) (UniProt P26367). As to the kind of experiment: ATG_Pax6_CIS: Attagene CIS-FACTORIAL HepG2 Assay for human Paired Box 6 (PAX6) (AID 2282956). The note with it: HepG2 CIS-FACTORIAL PAX6 reporter transcription, RNA readout; actives raise or lower the signal. In a few lines:
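Read-out is reporter transcript level, measured by RT-PCR with fluorescent primer extension and capillary electrophoresis after 24 h dosing of transfected HepG2 cells. Activity in either direction fitted relative to DMSO control.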

A short description of experiment [20]: ATG_PPRE_CIS: Attagene CIS-FACTORIAL HepG2 Assay for human Peroxisome Proliferator-activated Response Element (PPRE) (AID 2282958). Particulars: HepG2 PPRE cis-element reporter, Attagene transcription factor profiling; actives raise or lower the signal. The method in brief: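 Measured endpoint: PPRE-controlled reporter mRNA, detected by RT-PCR and capillary electrophoresis fluorescence, from transiently transfected HepG2 cells 24 h after dosing. Curves fitted in both directions using DMSO baseline.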

Chain of Signal transducer and activator of transcription 3 (Homo sapiens) (P40763 whole entry, looked up): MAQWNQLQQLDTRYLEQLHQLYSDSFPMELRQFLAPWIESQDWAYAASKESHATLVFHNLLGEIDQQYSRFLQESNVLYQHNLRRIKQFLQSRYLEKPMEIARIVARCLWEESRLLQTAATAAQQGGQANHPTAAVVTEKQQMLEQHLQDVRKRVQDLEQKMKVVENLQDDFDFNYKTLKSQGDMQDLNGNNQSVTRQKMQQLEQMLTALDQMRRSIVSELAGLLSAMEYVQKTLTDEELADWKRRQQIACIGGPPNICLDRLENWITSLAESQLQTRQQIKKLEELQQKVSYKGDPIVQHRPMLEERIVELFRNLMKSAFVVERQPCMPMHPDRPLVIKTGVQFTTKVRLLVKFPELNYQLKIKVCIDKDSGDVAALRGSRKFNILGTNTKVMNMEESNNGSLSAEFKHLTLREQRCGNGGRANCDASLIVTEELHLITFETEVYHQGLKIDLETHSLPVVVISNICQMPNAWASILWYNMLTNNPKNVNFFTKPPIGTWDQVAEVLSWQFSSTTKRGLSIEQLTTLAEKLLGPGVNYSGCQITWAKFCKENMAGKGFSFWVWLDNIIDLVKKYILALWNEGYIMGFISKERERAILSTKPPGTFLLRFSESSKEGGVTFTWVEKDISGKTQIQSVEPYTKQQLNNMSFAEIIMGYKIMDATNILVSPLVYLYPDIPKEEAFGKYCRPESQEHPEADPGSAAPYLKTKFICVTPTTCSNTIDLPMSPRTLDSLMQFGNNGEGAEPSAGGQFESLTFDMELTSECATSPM
Chain of Hepatocyte nuclear factor 6 (Homo sapiens) (Q9UBC0 whole entry, looked up, the tested form may be a part): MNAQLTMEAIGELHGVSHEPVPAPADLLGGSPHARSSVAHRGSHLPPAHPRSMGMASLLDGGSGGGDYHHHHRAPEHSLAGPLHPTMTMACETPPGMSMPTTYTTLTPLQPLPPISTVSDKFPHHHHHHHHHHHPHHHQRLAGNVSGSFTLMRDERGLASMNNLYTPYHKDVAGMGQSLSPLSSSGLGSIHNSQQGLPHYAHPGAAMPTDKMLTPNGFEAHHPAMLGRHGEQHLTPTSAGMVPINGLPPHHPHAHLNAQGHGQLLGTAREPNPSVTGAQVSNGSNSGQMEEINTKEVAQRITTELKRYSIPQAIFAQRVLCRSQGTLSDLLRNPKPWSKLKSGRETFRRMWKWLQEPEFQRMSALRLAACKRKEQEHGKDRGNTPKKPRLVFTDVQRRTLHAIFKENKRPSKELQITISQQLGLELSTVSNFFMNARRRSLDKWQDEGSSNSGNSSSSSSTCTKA
Chain of Hypoxia-inducible factor 1-alpha (Homo sapiens) (Q16665 whole entry, looked up): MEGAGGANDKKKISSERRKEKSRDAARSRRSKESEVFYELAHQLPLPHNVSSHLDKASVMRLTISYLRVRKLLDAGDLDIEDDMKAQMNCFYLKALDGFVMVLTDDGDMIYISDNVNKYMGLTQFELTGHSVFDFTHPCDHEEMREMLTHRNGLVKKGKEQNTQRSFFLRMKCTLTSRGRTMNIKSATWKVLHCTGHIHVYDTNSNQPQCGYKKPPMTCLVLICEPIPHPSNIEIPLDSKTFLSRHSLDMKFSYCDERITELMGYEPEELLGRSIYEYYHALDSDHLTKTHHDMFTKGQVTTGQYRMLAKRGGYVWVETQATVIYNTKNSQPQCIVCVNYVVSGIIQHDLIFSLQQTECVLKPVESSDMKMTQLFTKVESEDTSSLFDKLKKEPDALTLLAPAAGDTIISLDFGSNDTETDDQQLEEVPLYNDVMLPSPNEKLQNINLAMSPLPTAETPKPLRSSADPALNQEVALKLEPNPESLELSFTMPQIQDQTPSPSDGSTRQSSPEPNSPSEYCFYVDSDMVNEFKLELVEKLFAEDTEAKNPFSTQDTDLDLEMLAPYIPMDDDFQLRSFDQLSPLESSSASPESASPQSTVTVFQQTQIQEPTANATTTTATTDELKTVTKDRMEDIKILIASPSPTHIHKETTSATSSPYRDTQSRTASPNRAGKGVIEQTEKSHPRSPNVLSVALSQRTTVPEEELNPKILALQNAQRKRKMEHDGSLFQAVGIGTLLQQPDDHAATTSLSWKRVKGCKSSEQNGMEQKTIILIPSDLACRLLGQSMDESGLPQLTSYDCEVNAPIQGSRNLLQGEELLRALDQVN
Chain of Transcription factor Sp1 (Homo sapiens) (P08047 whole entry, looked up, the tested form may be a part): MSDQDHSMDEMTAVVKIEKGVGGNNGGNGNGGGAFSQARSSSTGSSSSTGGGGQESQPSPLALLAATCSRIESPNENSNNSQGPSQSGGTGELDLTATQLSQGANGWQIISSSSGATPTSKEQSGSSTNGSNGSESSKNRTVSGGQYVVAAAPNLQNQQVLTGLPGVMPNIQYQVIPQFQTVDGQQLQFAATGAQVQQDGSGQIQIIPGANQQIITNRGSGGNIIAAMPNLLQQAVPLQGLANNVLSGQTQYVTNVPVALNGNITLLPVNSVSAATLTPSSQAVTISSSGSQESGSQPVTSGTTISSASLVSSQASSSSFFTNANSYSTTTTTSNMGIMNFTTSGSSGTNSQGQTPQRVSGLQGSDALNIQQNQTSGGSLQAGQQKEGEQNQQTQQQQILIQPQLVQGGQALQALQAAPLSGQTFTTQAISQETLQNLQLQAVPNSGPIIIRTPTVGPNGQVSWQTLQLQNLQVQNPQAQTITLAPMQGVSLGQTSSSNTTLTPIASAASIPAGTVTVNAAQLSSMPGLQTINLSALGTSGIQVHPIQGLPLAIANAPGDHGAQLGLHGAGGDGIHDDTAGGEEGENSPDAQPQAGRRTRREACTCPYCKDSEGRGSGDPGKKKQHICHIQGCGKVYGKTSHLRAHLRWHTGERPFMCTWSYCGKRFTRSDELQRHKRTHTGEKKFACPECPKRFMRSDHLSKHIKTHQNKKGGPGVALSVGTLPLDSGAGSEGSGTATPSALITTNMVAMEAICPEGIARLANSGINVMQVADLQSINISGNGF
Chain of Bile acid receptor (Homo sapiens) (Q96RI1 whole entry, looked up): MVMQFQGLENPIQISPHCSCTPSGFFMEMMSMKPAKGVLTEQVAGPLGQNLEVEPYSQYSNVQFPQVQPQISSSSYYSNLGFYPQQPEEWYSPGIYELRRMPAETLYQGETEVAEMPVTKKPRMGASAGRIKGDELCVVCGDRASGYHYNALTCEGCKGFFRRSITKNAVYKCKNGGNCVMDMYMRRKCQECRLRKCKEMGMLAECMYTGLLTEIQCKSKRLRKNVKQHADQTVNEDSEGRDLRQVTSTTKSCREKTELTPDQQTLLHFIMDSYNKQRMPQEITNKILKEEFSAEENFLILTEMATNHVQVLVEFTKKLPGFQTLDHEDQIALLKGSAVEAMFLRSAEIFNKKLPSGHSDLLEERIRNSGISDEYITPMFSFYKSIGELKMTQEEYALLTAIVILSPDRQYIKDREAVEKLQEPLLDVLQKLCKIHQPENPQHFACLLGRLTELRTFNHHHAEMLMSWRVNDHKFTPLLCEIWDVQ
Chain of Heat shock factor protein 1 (Homo sapiens) (Q00613 whole entry, looked up): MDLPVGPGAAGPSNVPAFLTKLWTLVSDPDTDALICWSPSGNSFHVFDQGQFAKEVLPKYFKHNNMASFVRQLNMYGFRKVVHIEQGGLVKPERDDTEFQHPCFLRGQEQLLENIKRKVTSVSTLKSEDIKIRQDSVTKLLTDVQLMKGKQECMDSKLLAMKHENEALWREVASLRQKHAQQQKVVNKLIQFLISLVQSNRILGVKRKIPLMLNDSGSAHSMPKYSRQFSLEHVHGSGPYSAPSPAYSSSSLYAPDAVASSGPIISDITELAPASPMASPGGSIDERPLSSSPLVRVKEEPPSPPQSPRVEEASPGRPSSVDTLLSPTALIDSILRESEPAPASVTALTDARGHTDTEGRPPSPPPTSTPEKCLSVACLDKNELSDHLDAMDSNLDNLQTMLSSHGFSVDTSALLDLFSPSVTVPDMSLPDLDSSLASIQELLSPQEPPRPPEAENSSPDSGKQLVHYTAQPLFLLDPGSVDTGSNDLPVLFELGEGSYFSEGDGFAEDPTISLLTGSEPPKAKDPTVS
Chain of Paired box protein Pax-6 (Homo sapiens) (P26367 whole entry, looked up): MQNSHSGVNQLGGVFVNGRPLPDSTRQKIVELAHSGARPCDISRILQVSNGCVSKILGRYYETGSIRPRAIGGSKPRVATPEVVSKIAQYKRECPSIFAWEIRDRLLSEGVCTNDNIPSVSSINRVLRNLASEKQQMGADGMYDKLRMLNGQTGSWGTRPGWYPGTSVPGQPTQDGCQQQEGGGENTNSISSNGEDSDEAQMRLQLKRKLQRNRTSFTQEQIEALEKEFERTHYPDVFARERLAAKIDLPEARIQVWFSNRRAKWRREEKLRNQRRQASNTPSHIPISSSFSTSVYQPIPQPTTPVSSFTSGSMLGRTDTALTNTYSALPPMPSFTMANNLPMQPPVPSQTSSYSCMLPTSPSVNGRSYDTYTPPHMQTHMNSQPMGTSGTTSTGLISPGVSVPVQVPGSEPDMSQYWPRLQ

Take `CCNS(=O)(=O)C(F)(F)C(F)(F)C(F)(F)C(F)(F)C(F)(F)C(F)(F)C(F)(F)C(F)(F)F`: the call in [1], in [2], in [3], in [4], in experiment [5] and in [6] was inactive. Moreover, the molecule was called inactive in experiment [8], in [11], in [12], in experiment [13], in experiment [14] and in experiment [15]. For the same molecule, the result in [16] and in [17] was inactive. The AC50 in experiment [7] was 130 µM (active) and 218 µM (active) and 80.8 µM (active); in experiment [8], 114 µM (active) and 150 µM (active); in experiment [9] it was 96.5 µM (active) and 61.9 µM (active) and 34.7 µM (active); in [10], 3.71 µM (active) and 6.95 µM (active) and 12.9 µM (active); in [12], 96.5 µM (active); in [14], 148 µM (active). For the same molecule, the AC50 in experiment [17] was 169 µM (active).

As to `CCCSC(=O)N(CCC)CCC`, the call in experiment [18], in experiment [2], in experiment [3], in [4], in experiment [5] and in experiment [6] was inactive. Besides, the molecule was classed as inactive in experiment [7], in experiment [8], in experiment [9], in experiment [19], in [11] and in [12]. Besides, the call in [13], in experiment [14], in experiment [15], in experiment [16] and in [17] was inactive. In [10], the AC50 was 27.1 µM (active).

On to `O=[N+]([O-])c1ccc(Oc2ccc(Cl)cc2Cl)cc1`, for which the call in experiment [18], in experiment [2], in experiment [3], in experiment [4], in [5] and in experiment [6] was inactive. The call in experiment [7], in experiment [20], in experiment [12], in [13], in [14] and in experiment [17] was inactive. Besides, the concentration at half-maximal activity (AC50) is 50.1 µM (active) in experiment [8]; 22.5 µM (active) in experiment [9]; 25.8 µM (active) in [10]; 27.5 µM (active) in experiment [11]; 39.7 µM (active) in experiment [16].
